This is an account of results in PubChem BioAssay (EPA / NIEHS).

Assay [1] in a line: APR_HepG2_CellCycleArrest_1hr: Apredica 1-hour HepG2 Assay for Cell Cycle Arrest (AID 2282666). The conditions noted are these: high-content imaging, actives raise or lower the signal. In a few lines: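 Cell cycle arrest scored from nuclear DNA content (Hoechst 33342) using high-content imaging of fixed HepG2 cells after 1 h treatment across 0.39–200 uM, in duplicate. Gain or loss fitted relative to 0.5% DMSO.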

A short description of assay [2]: ACEA_ER_80hr: ACEA Biosciences xCELLigence Real-Time Cell Analysis on Estrogen Receptor Agonism for Proliferation (AID 2282667; active = hit-call score of the fitted dose curve at least 0.9, where 1 is the maximum). To be noted: T47D proliferation, impedance (xCELLigence), 80 h. In a few lines:
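Estrogen-driven proliferation is captured as electrode impedance in T47D cells 80 h after compound addition. Test articles ran at 8 concentrations, 1:4 dilutions from 100 uM final, in two replicate plates.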

The nature of assay [3]: APR_HepG2_CellLoss_1hr: Apredica 1-hour HepG2 Assay for Cell Loss (AID 2282668).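 Also: curves fitted both ways against DMSO so gain or loss of cells counts.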 To be noted: high-content imaging. In a few lines:
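Cell number comes from high-content imaging of Hoechst-labelled nuclei in fixed HepG2 cells. Cells were exposed for 1 h to ten concentrations from 0.39 to 200 uM in 0.5% DMSO. Gain or loss was fitted against DMSO controls.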

Assay [4] in a line: APR_HepG2_MicrotubuleCSK_1hr: Apredica 1-hour HepG2 Assay for Microtubule CSK Stabilty (AID 2282669). To be noted: HepG2 microtubule cytoskeleton imaging, actives raise or lower the signal. The method, boiled down:
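Alpha-tubulin immunofluorescence, imaged by automated high-content microscopy with Hoechst nuclear segmentation, measured cytoskeletal change after 1 h dosing of HepG2 at 0.39–200 uM in 0.5% DMSO. Activity fitted in both directions relative to DMSO.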

The nature of assay [5]: APR_HepG2_P-H2AX_1hr: Apredica 1-hour HepG2 Assay for H2AX Phosphorylation (AID 2282673). To be noted: high-content imaging, actives raise or lower the signal. In a few lines:
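Phospho-H2A.x immunofluorescence (1:200, FITC secondary) plus Hoechst nuclear stain, quantified by high-content imaging in HepG2 after 1 hr compound exposure. Ten concentrations, 0.39 to 200 uM, in duplicate with 0.5% DMSO; fit both directions against DMSO.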

Assay [6] is described as follows: APR_HepG2_MitoMembPot_1hr: Apredica 1-hour HepG2 Assay for Mitochondrial Membrane Potential (AID 2282675). To be noted: imaging, actives raise or lower the signal. The method, boiled down: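 Mitochondrial membrane potential read as MitoTracker Red CMXRos intensity by automated imaging of fixed HepG2 cells. Dye at 250 nM for 30 min pre-fixation; compounds 0.39 to 200 uM for 1 hour, duplicate wells, 0.5% DMSO.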

Assay [7] is described as follows: APR_HepG2_CellCycleArrest_24hr: Apredica 24-hour HepG2 Assay for Cell Cycle Arrest (AID 2282905).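 Also: cell cycle arrest scored as ratio of 2N to 4N nuclear DNA content.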 The conditions noted are these: imaging, actives raise or lower the signal. The method, boiled down: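 After 24 h exposure at 0.39–200 uM in 0.5% DMSO, fixed cells received Hoechst 33342 staining. Imaging quantified per-nucleus DNA content; gain or loss fitted against DMSO controls.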

Assay [8] in a line: APR_HepG2_CellLoss_24hr: Apredica 24-hour HepG2 Assay for Cell Loss (AID 2282908).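 As to AC50: fit in both directions so a hit may be cell loss or gain.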 To be noted: high-content imaging. In a few lines:
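Nuclei stained with Hoechst 33342 after formaldehyde fixation (3.7%) were imaged at 20x to count cells. Exposure lasted 24 hr, at ten concentrations from 0.39 to 200 uM in duplicate, with 0.5% v/v DMSO. Fit bidirectional, relative to DMSO.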

Assay [9] is described as follows: APR_HepG2_MitoticArrest_24hr: Apredica 24-hour HepG2 Assay for Mitotic Arrest (AID 2282910). The conditions noted are these: high-content imaging, actives raise or lower the signal. In a few lines: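 High-content imaging of fixed HepG2 cells labeled with Hoechst 33342 and anti-phospho-histone H3, after 24 h treatment. Ten concentrations 0.39 to 200 uM in duplicate, final DMSO 0.5%; changes fitted both directions relative to DMSO.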

The nature of assay [10]: APR_HepG2_MitoMembPot_24hr: Apredica 24-hour HepG2 Assay for Mitochondrial Membrane Potential (AID 2282911). To be noted: imaging, actives raise or lower the signal. The method, boiled down: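 Mitochondrial dye uptake (MitoTracker Red CMXRos, 250 nM, 30 min pre-fixation) in HepG2 after 24 hr compound exposure, 0.39–200 uM; ArrayScan images at 20x, activity fitted in both directions relative to DMSO.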

Assay [11] in a line: APR_HepG2_MitoMass_24hr: Apredica 24-hour HepG2 Assay for Mitochondrial Mass (AID 2282912). To be noted: high-content imaging, actives raise or lower the signal. In a few lines: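 Endpoint is MitoTracker Red CMXRos (250 nM, 30 min, pre-fixation) intensity from 20x high-content imaging, nuclei located by Hoechst. Human HepG2 cells received ten concentrations from 0.39 to 200 uM in 0.5% DMSO for 24 hr, duplicate wells. Bidirectional fit relative to DMSO.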

Assay [12] in a line: APR_HepG2_p53Act_24hr: Apredica 24-hour HepG2 Assay for p53 Activation (AID 2282913).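 Also: p53 protein immunofluorescence averaged per cell in HepG2 with Hoechst nuclei.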 To be noted: high-content imaging, actives raise or lower the signal. The method, boiled down:
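Following 24 hr dosing of HepG2 at 0.39–200 uM, the cells undergo formaldehyde fixation, Triton permeabilization and multiplexed antibody labeling that includes p53 (Cy5). Signal from the imaging is referenced to DMSO solvent controls.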

A short description of assay [13]: APR_HepG2_CellCycleArrest_72hr: Apredica 72-hour HepG2 Assay for Cell Cycle Arrest (AID 2282914). To be noted: high-content imaging, actives raise or lower the signal. In a few lines: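 Using multiplexed high-content imaging, HepG2 nuclei stained with Hoechst 33342 (2 ug/mL) were analysed for DNA content after fixation and permeabilization. Treatment lasted 72 hr across 0.39–200 uM in duplicate with final DMSO 0.5% v/v; DMSO served as negative control.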

Assay [14] is described as follows: APR_HepG2_StressKinase_1hr: Apredica 1-hour HepG2 Assay for Stress Kinase (AID 2282906). To be noted: HepG2 stress kinase (phospho-c-Jun) imaging, actives raise or lower the signal. The method, boiled down: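 High-content imaging of phospho-c-Jun immunostaining (with Hoechst nuclear identification) after a 1 h exposure of HepG2 cells to 10 concentrations from 0.39 to 200 uM, final DMSO 0.5%. Fitted bidirectionally against DMSO.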

Assay [15] in a line: APR_HepG2_NuclearSize_24hr: Apredica 24-hour HepG2 Assay for Nuclear Size (AID 2282907). To be noted: high-content imaging, actives raise or lower the signal. In a few lines: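 Nuclear size from Hoechst 33342-stained, formaldehyde-fixed HepG2 nuclei imaged by high-content microscopy, after 24 h dosing at ten concentrations from 0.39 to 200 uM in 0.5% DMSO; gain or loss relative to DMSO baseline.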

Assay [16] can be described thus: APR_HepG2_MicrotubuleCSK_24hr: Apredica 24-hour HepG2 Assay for Microtubule CSK Stabilty (AID 2282909). The conditions noted are these: HepG2 microtubule cytoskeleton imaging, actives raise or lower the signal. The method, boiled down:
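Fixed HepG2 cells were stained for alpha-tubulin and imaged after 24 hr exposure to ten concentrations spanning 0.39–200 uM in 0.5% DMSO. Signal change was fitted in both directions relative to DMSO; taxol was the positive control.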

Assay [17] in a line: APR_HepG2_MitoticArrest_1hr: Apredica 1-hour HepG2 Assay for Mitotic Arrest (AID 2282672). The conditions noted are these: high-content imaging, actives raise or lower the signal. The method, boiled down:
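Ten-point concentration series (0.39 to 200 uM, duplicates, 0.5% v/v DMSO) applied to human HepG2 liver cells for 1 hr. High-content imaging of phospho-histone H3 and Hoechst-stained nuclei after fixation and permeabilization; DMSO-normalised bidirectional fit.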

Molecules are shown by their SMILES. Results filed as inconclusive are left out. Some structures have more than one record in an assay (separate samples or runs), and their calls can disagree. Active and inactive are the calls of the source. The calls were made as follows, unless noted: active = hit-call score of the fitted dose curve at least 0.9, where 1 is the maximum; inactive = score below 0.9.

Turning to `COc1cnc(OC)n2nc(NS(=O)(=O)c3c(OCC(F)F)cccc3C(F)(F)F)nc12`, the result in assay [1], in assay [2], in assay [3], in assay [4], in assay [5] and in assay [6] was inactive. The compound was called inactive in assay [7], in [8], in assay [9], in assay [10], in [11] and in assay [12]. For the same compound, the compound was classed as inactive in assay [13].
Take `CC1COC(Cn2cncn2)(c2ccc(Oc3ccc(Cl)cc3)cc2Cl)O1` (stereo not drawn): the compound was classed as inactive in assay [1], in [2], in assay [3], in [4], in assay [5] and in assay [6]. The compound was called inactive in [7], in assay [11] and in [12]. The AC50 in [8] was 94.7 µM (active); in assay [9] it was 94.4 µM (active); in assay [10], 105 µM (active); in [13] it was 64.3 µM (active).
On to `COC(=O)C(C)Oc1ccc(Oc2ccc(Cl)cc2Cl)cc1` (stereo not drawn), for which the compound was classed as inactive in assay [1], in [3], in [4], in [5], in assay [6] and in [7]. Besides, the compound was classed as inactive in [14], in [8], in [9], in assay [10], in [11] and in [12]. The outcome in [13] was inactive. In addition, in assay [10], the AC50 was 129 µM (active).
As for `Cc1c(F)c(F)c(COC(=O)C2C(/C=C(\Cl)C(F)(F)F)C2(C)C)c(F)c1F` (stereo not drawn), the call in [1], in assay [2], in assay [3], in assay [4], in assay [5] and in assay [6] was inactive. For the same compound, the compound was called inactive in assay [7], in assay [15], in assay [8], in [9], in [10] and in assay [11]. The compound was classed as inactive in [12] and in assay [13].
Take `Fc1ccc(Oc2ccnc3cc(Cl)cc(Cl)c23)cc1`: the compound was called inactive in assay [1], in assay [2], in assay [3], in assay [4], in assay [5] and in assay [6]. For the same compound, the call in assay [7], in assay [16], in [10], in assay [11], in assay [12] and in [13] was inactive. In addition, the AC50 in assay [8] is 100 µM (active); in [9], 109 µM (active).
With `CCON=C(CC)C1=C(O)CC(c2c(C)cc(C)cc2C)CC1=O` (stereo not drawn), the compound was called inactive in assay [1], in assay [2], in assay [3], in [4], in [17] and in assay [5]. Further, the result in assay [6], in assay [7], in assay [8], in [16], in assay [9] and in [10] was inactive. For the same compound, the outcome in [11], in assay [12] and in assay [13] was inactive.
For the compound `CCCCOC(=O)c1ccccc1C(=O)OCCCC`, the outcome in assay [1], in assay [2], in [3], in [4], in assay [17] and in assay [5] was inactive. For the same compound, the result in [6], in assay [7], in assay [8], in assay [16], in [9] and in assay [10] was inactive. Besides, the result in assay [11], in assay [12] and in assay [13] was inactive.

In general, AC50 refers to the concentration giving half of the maximal activity seen.
